Bioassay records: PubChem BioAssay, National Center for Advancing Translational Sciences (NCATS)
Peg3 imprint = induces erasure of genomic imprints in mouse ES cells; 0.02% of 110,000 active; Potency, µM (highest dose often 60.7 µM), hits mostly activators; mouse ES Peg3-LacZ reporter, beta-gal luminescence, 40 h; AID 1948
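Readout: BetaGlo luminescence (5 min, room temp) for LacZ from the normally silent maternal Peg3 allele in female Peg3LacZ-Neo ES cells. Cells 300/well, 40 h, 37C, 5% CO2. Data normalized per plate to negative controls.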
p53ts 32C kill = p53ts cell cytotoxicity, permissive temperature; H1299-p53A138V at 32C, ATP luminescence viability, 24 h; Potency, µM (top dose mostly 46.1 µM), hits mostly cytotoxic; 0.93% of 130,000 active; AID 924; further: nearly all actives have a fitted effect of over 55% in size
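Viability by ATPlite luminescence after 24 h compound treatment (up to 46 uM) at the permissive 32C. Cells are H1299 carrying p53 A138V. Scale runs from DMSO basal to 100 uM tamoxifen as full kill; AC50 from Hill fits.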
UbGFP stabilizer = proteasome inhibitors stabilizing ubiquitin-GFP reporter | Ubiquitin-GFP reporter cells, proteasome inhibition, GFP fluorescence; response scale: untreated = 0%, 10 µM MG-132 = 100% | Potency, µM (series often up to 45.9 µM), most hits filed as activators | 67,000 tested, under 10 active | AID 526; active means well fitted activation curve with a large enough effect, not every such curve was filed as active; inconclusive means small, poorly fitted or top-dose-only effect, or another doubt; inactive means no such curve, though single readings can be large or run the other way
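U2OS Ub(G76V)-GFP reporter; O/N plating, 0.5% FBS; cpd 46 uM–2.9 nM, 4 h, 37 °C; GFP+ cell count, 488/515 nm; norm. to basal vs 10 uM MG-132; CRC fit.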
HBB splicing = hemoglobin beta splicing modulation | 0.06% of 65,000 active | HBB splicing reporter cell assay, activation; EGFP reporter with mutant IVS2-654 intron; response scale: normalised to 500 nM splice-correcting PNA | Potency, µM (doses to about 46.1 µM), hits mostly activators
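Compounds were applied for 2 days to HeLa EGFP-654 cells, 500/well in Optimem with 2% FCS. The reporter's EGFP is disrupted by mis-splicing of beta-globin intron IVS2-654. Readout: summed well GFP fluorescence from 488 nm laser scanning; reference was 500 nM antisense […] 654 PNA.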
GFP derepression = epigenetic modulators derepressing GFP locus in mouse cells; mouse C127i GFP locus derepression, cytometry, 30 h; Potency, µM (series often up to 46.1 µM); 0.09% of 68,000 active
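Derepression screen: silenced CMV-GFP reporter in murine C127i cells, 30 h compound incubation at 37 C, washed cells imaged by laser-scanning cytometer to enumerate GFP-expressing objects of 20 to 120 um.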
p53ts 39C tox = p53ts cell cytotoxicity, nonpermissive temperature | H1299-p53A138V viability at 39C, ATP luminescence, 24 h | 1.5% of 130,000 active | Potency, µM (highest dose often 46.1 µM), actives largely listed as cytotoxic | AID 902; further: nearly all actives have a fitted effect of over 55% in size
Each line names hits and unclear results; the compound was inactive in the other large screens; ! = not confirmed by another sample. The list is not random: actives were taken first. Their share in the collection is about 1.6%. Unless noted, the call rests on the fitted dose curve; in most records, active means well fitted curve in the direction sought with a large enough effect; inconclusive means small, poorly fitted or top-dose-only effect, or another doubt; inactive means no such curve, though single readings can be large; an effect the other way counts as inactive or inconclusive.

CC1CCCN(S(=O)(=O)c2ccc(C(=O)Nc3nnc(-c4ccccc4Cl)o3)cc2)C1 (stereo unspecified)	none
CCCCN(CC)CCCNC(=O)C1CCN(c2nc3ccc(CC)cc3s2)CC1	p53ts 32C kill 12.6µM, p53ts 39C tox 20µM (no result: UbGFP stabilizer, HBB splicing, GFP derepression)
Cc1nc2nc(-c3ccccc3)cc(=O)n2[nH]1	p53ts 32C kill 15.8µM, p53ts 39C tox 12.6µM
c1ccc(-c2cccc(N3CC4(CCNCC4)C3)c2)cc1	p53ts 39C tox inconclusive (no result: Peg3 imprint)
CCCCC(=O)Nc1ccc(OCc2cc(=O)n3c(C)csc3n2)cc1	none (no result: UbGFP stabilizer, HBB splicing, GFP derepression)
Cc1ccc(-n2[nH]c(C)c(C=Nc3ccc(C)cn3)c2=O)cc1	p53ts 32C kill 12.6µM, p53ts 39C tox 12.6µM
CC(C)(C)OCC1CO1 (stereo unspecified)	none (no result: UbGFP stabilizer, GFP derepression)
CCOc1ccc(CCNc2ncnc3onc(-c4ccc(F)cc4)c23)cc1OCC	none (no result: UbGFP stabilizer, HBB splicing, GFP derepression)
Cc1cc(C)c2c(-n3cccc3)c(C(=O)NCCCN3CCCCC3C)sc2n1 (stereo unspecified)	Peg3 imprint inconclusive (no result: UbGFP stabilizer, HBB splicing, GFP derepression)
CC(CNC(=O)c1ccc(Cn2c(SCc3ccccc3)nc3cccnc32)cc1)c1ccccc1 (stereo unspecified)	none (no result: Peg3 imprint, UbGFP stabilizer, HBB splicing, GFP derepression, p53ts 39C tox)
COc1ccc(-c2nnc(NC(=O)c3ccc(S(=O)(=O)N4CCc5ccccc5C4)cc3)o2)cc1	p53ts 39C tox inconclusive
CCCc1ccc(C2Sc3ccccc3NC3=C2C(=O)c2ccccc23)cc1 (stereo unspecified)	none (no result: UbGFP stabilizer, HBB splicing, GFP derepression)
CCOc1cccc(NC(=O)C2CC(=O)N(C)C(=Nc3cccc(OC)c3)S2)c1 (stereo unspecified)	p53ts 32C kill inconclusive, p53ts 39C tox 13µM (no result: UbGFP stabilizer, HBB splicing, GFP derepression)
CCOc1ccc(CNC(=O)C(C)n2ncn3cccc3c2=O)cc1 (stereo unspecified)	none (no result: UbGFP stabilizer, HBB splicing, GFP derepression)
CCc1ccc2nc(N3CCN(C(=O)c4ccco4)CC3)sc2c1	p53ts 39C tox inconclusive (no result: UbGFP stabilizer, HBB splicing, GFP derepression)
CCc1ccccc1NC(=O)CSc1ncc(S(=O)(=O)c2ccc(C(C)C)cc2)c(N)n1	none (no result: UbGFP stabilizer, HBB splicing, GFP derepression)
CCS(=O)(=O)CCSc1nc(-c2ccc(Br)cc2)cc(-c2ccccc2)c1C#N	p53ts 39C tox inconclusive (no result: UbGFP stabilizer, HBB splicing, GFP derepression)
CNc1nnc(-c2ccc(N(C)C)cc2)s1	p53ts 32C kill 6.31µM, p53ts 39C tox 7.94µM (no result: Peg3 imprint, UbGFP stabilizer, HBB splicing, GFP derepression)
Cc1ccc2c(=O)cc(C(=O)Nc3nnc(CC(C)C)s3)oc2c1C	none (no result: UbGFP stabilizer, HBB splicing, GFP derepression)
Cc1nn(C)cc1/C=C/C(=O)c1cccs1	p53ts 32C kill 12.6µM, p53ts 39C tox inconclusive (no result: Peg3 imprint, UbGFP stabilizer, HBB splicing, GFP derepression)
c1ccc(-c2cccc(N3CC[C@@]4(CCCNC4)C3)c2)cc1	p53ts 32C kill inconclusive, p53ts 39C tox 15.8µM (no result: Peg3 imprint)
CCOc1ccc(C(=O)Nc2ccc3c(c2)OCCO3)cc1Br	p53ts 32C kill inconclusive, p53ts 39C tox 10µM (no result: UbGFP stabilizer, HBB splicing, GFP derepression)
CCC1CCCCN1S(=O)(=O)c1ccc(C(=O)Nc2sc3c(c2C(N)=O)CCC3)cc1 (stereo unspecified)	none (no result: UbGFP stabilizer, HBB splicing, GFP derepression)
Cc1cc(C)cc(NC(=O)CSc2oc(-c3ccco3)nc2S(=O)(=O)c2ccc(Cl)cc2)c1	p53ts 32C kill 10µM, p53ts 39C tox 6.31µM (no result: UbGFP stabilizer, HBB splicing, GFP derepression)
O=C(Nc1ccc(OCc2cc(=O)n3c4c(sc3n2)CCCC4)cc1)c1ccccc1	none (no result: UbGFP stabilizer, HBB splicing, GFP derepression)
COc1ccc2c(c1)c1c(C)c3cnccc3c(C)c1n2CCCN	GFP derepression inconclusive (no result: p53ts 32C kill, p53ts 39C tox)
CCOc1ccc(C(=O)Nc2ccc3c(c2)OCO3)cc1OCC	none
Cc1ccccc1-c1nnc2c3ccccc3c(C)nn12	none (no result: Peg3 imprint, UbGFP stabilizer, HBB splicing, GFP derepression)
CN(C)S(=O)(=O)c1ccc2c(c1)/C(=C/c1cc3c([nH]1)CCCC3)C(=O)N2	HBB splicing 4µM, GFP derepression 16µM
Cc1ccccc1-n1c(SCc2ccc(Cl)cc2)nc2[nH]ncc2c1=O	none (no result: UbGFP stabilizer, HBB splicing, GFP derepression)
c1ccc(-c2noc(-c3cccnc3)n2)nc1	p53ts 32C kill 13µM, p53ts 39C tox 13µM
COC(=O)C1=C(N)Oc2cc(C)oc(=O)c2C1c1ccncc1 (stereo unspecified)	none (no result: Peg3 imprint, p53ts 32C kill, UbGFP stabilizer, HBB splicing, p53ts 39C tox)
NCCc1ccc(O)c(O)c1	p53ts 32C kill 12.6µM!, p53ts 39C tox inconclusive
Cc1cccc(Cn2c(C)c(CNC3CCCCC3)c(C(=O)O)c2C)c1	none (no result: UbGFP stabilizer, HBB splicing, GFP derepression)
COc1cccc(OCc2nc3ccccc3n2C)c1	p53ts 32C kill inconclusive, p53ts 39C tox 20µM (no result: UbGFP stabilizer, HBB splicing, GFP derepression)
O=S1(=O)C=C(Sc2nc3cc(Cl)ccc3o2)c2ccccc21	p53ts 32C kill 10µM, p53ts 39C tox 20µM
CCOC(=O)COc1ccc(/C=C(\C#N)c2nc3ccc(C)cc3[nH]2)cc1OC	none (no result: UbGFP stabilizer, HBB splicing, GFP derepression)
Cc1nn(-c2ccc(F)cc2)c(-n2cccc2)c1C(=O)N1CCN(c2ccccc2F)CC1	none (no result: UbGFP stabilizer, HBB splicing, GFP derepression)
CCCCCCC1C(C#N)=C(N)OC2=C1C(=O)CCC2 (stereo unspecified)	p53ts 32C kill 13µM, p53ts 39C tox 16µM (no result: GFP derepression)
